Measurements taken from PubChem BioAssay (Tox21).
Inconclusive results are not listed. A call without a number means that no potency is given here. Calls of active or inactive are those of the source. Unless noted, calls follow the shape of the full dose curve.

Assays:
[1] = Nuclear factor erythroid 2-related factor 2/antioxidant responsive element (Nrf2/ARE) small molecule agonists: luciferase reporter gene qHTS assay in human keratinocytes (AID 1919969); also: nearly all actives have a fitted effect of over 35% in size; also: potency is read from the fitted curve at half-maximal effect
[2] = molecular target: Gonadotropin-releasing hormone receptor (Homo sapiens) (UniProt P30968); assay: Human gonadotropin-releasing hormone receptor (GnRHR) small molecule agonists, calcium flux assay in GnRHR-HEK293 cells (AID 1920063); also: nearly all actives have a fitted effect of over 35% in size
Method in brief: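 Fluorescence kinetics (480 nm excitation, 540 nm emission; 3 min, 1 s steps) report calcium mobilisation in human GnRHR-HEK293 cells in agonist mode. Dye incubation: 1 h, 37 C.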

[3] = molecular target: KiSS-1 receptor (Homo sapiens) (UniProt Q969F8); assay: Human kisspeptin (KISS1R) small molecule agonists, calcium flux assay in KISS1R-HEK293 cells (AID 1920064; active = well fitted activation curve with a large enough effect in the repeat runs)
Method in brief: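 Measures KISS1R agonism through calcium-sensitive dye fluorescence in stably transfected HEK293 cells, read for 3 min after pin-tool compound delivery; 15-point titrations in triplicate.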

[4] = G protein-coupled receptor (GPCR) small molecule agonists, calcium flux assay: HEK293 wild type cell line counter screen (AID 1920065)
Method in brief: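 Readout: fluorescence at 480 nm excitation/540 nm emission, sampled at 1 s intervals for 3 min. Cells had been cultured 18 h, then dye-loaded 1 h at 37 C before compound or ATP addition.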

[5] = p53 small molecule agonists, cell-based qHTS assay with human liver microsomes (AID 1963577);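 also: p53 response element beta-lactamase reporter cells with liver microsomes plus NADPH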
Method in brief: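 Steps: plate p53RE-bla cells, incubate 5 h at 37 C; add compound in DMSO; add microsomes (0.5 mg/mL final) and NADPH (0.5 mg/mL final); incubate 16 h at 37 C; add LiveBLAzer, 2 h RT; read fluorescence.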

[6] = p53 small molecule agonists, cell-based qHTS assay with human liver microsomes: qHTS cell viability counter screen (AID 1963579); also: nearly all actives have a fitted effect of over 45% in size; also: potency is read from the fitted curve at half-maximal effect
Method in brief: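 After the 460/530 nm beta-lactamase read, CellTiter-Glo was added to the same wells and luminescence measured after 30 min at room temperature, giving viability of p53RE-bla cells treated 16 h with compounds plus microsomes and NADPH.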

[7] = p53 small molecule agonists, cell-based qHTS assay with rat liver microsomes: qHTS cell viability counter screen (AID 1963580); also: nearly all actives have a fitted effect of over 45% in size; also: potency is read from the fitted curve at half-maximal effect
Method in brief: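 In HCT-116 cells carrying a p53 response element-bla reporter, compounds were metabolically activated in situ by rat liver microsomes with NADPH over 16 h. Cell ATP content then served as the cytotoxicity measure.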

[8] = p53 small molecule agonists, cell-based qHTS assay (AID 1963582; active = well fitted activation curve with a large enough effect in the signal ratio in the repeat runs, not every such curve was filed as active; the % refers to the signal ratio)
Method in brief: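 Compounds are pin-transferred in DMSO onto p53RE-bla cells and incubated 16 h at 37 C. The B/G FRET beta-lactamase substrate is then applied for 2 h at RT and fluorescence recorded.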

[9] = molecular target: 5-hydroxytryptamine receptor 2A (Homo sapiens) (UniProt P28223); assay: 5-hydroxytryptamine receptor 2A (HTR2A) small molecule antagonists, cell-based qHTS assay (AID 1963586); also: nearly all actives have a fitted effect of over 45% in size; also: potency is read from the fitted curve at half-maximal effect
Method in brief: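 Antagonist-mode intracellular calcium assay: DOI (4 nM) added after 5 min compound pre-incubation at room temperature to dye-loaded HTR2A-CHO cells. Fluorescence followed for 3 min, sampled every second.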

[10] = molecular target: 5-hydroxytryptamine receptor 2A (Homo sapiens) (UniProt P28223); assay: 5-hydroxytryptamine receptor 2A (HTR2A) small molecule agonists, cell-based qHTS assay (AID 1963587); also: nearly all actives have a fitted effect of over 30% in size
Method in brief: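 HTR2A-CHO cells, plated 18 h at 37 C/5% CO2, dye-loaded 1 h at 37 C; compounds in DMSO added by pin tool (agonist mode). Intracellular calcium flux read as kinetic fluorescence on FDSS over 2 min at 1 s intervals.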

[11] = molecular target: Muscarinic acetylcholine receptor M1 (Homo sapiens) (UniProt P11229); assay: Cholinergic receptor muscarinic 1 (CHRM1) small molecule antagonists, cell-based qHTS assay (AID 1963588); also: nearly all actives have a fitted effect of over 40% in size
Method in brief: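 CHRM1-CHO calcium-flux assay, antagonist mode. Cells were seeded 18 h, dye-loaded 1 h at 37 C and given compound for 5 min at RT, then acetylcholine was added at 50nM. FDSS fluorescence was read 3 min; 15 concentrations, three runs.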

[12] = molecular target: Muscarinic acetylcholine receptor M1 (Homo sapiens) (UniProt P11229); assay: Cholinergic receptor muscarinic 1 (CHRM1) small molecule agonists, cell-based qHTS assay (AID 1963589); also: nearly all actives have a fitted effect of over 35% in size
Method in brief: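 Each compound was tested at 15 concentrations across three independent runs on dye-loaded CHO cells stably expressing human CHRM1, reading intracellular calcium fluorescence kinetically at 1 sec intervals.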

[13] = cAMP Responsive Elements (CRE) small molecule agonists, cell-based qHTS assay (AID 1963590)
Method in brief: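 Cell line: CRE-bla HEK 293T; medium DMEM/10% dialyzed FBS/0.1 mM NEAA/1 mM pyruvate/25 mM HEPES; 3 h compound exposure; beta-lactamase FRET readout after 2 h substrate loading at RT.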

[14] = cAMP Responsive Elements (CRE) small molecule antagonists, cell-based qHTS assay (AID 1963591; active = well fitted inhibition curve with a large enough effect in the signal ratio in the repeat runs, not every such curve was filed as active; the % refers to the signal ratio)
Method in brief: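 Inhibition of NKH477-driven (0.25 uM final) CRE-beta-lactamase signal in HEK293T cells, 3 h compound exposure at 37 °C, detected by FRET substrate fluorescence.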

[15] = molecular target: Beta-2 adrenergic receptor (Homo sapiens) (UniProt P07550); assay: Adrenergic beta2 receptor (ADRB2) small molecule antagonists, cell-based qHTS assay (AID 1963592); also: nearly all actives have a fitted effect of over 50% in size; also: potency is read from the fitted curve at half-maximal effect
Method in brief: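 Cells (CHO, stable ADRB2 overexpression) incubated 18-20hr at 37C; compounds added from DMSO; agonist mix (1nM isoproterenol, 100uM IBMX, 25uM Ro-20-1724) added; 0.5hr RT; d2-cAMP and anti-cAMP-cryptate added; 1hr RT; 665/615 nm read.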

[16] = molecular target: D(2) dopamine receptor (Homo sapiens) (UniProt P14416); assay: Dopamine D2 receptor (DRD2) small molecule agonists, cell-based qHTS assay (AID 1963594); also: nearly all actives have a fitted effect of over 35% in size
Method in brief: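 HEK293 cells stably expressing DRD2 were cultured 24 h at 37 C, then given Ro20-1724 (0.1 mM final) and compounds for 10 min at room temperature. NKH477 (200nM) was then added for 30 min. cAMP was read by HTRF.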

[17] = molecular target: D(2) dopamine receptor (Homo sapiens) (UniProt P14416); assay: Dopamine D2 receptor (DRD2) small molecule antagonists, cell-based qHTS assay (AID 1963595; active = well fitted inhibition curve with a large enough effect in the signal ratio in the repeat runs, with a control signal flat; the % refers to the signal ratio; also: potency is read from the fitted curve at half-maximal effect)
Method in brief: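 Antagonist mode in DRD2-HEK293 cells: after compound addition with 0.1 mM Ro20-1724, cells received quinpirole (12 nM) and NKH477 (200 nM) for 30 min at room temperature; HTRF cAMP read after 1 h detection.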

[18] = p53 small molecule agonists, cell-based qHTS assay: qHTS cell viability counter screen (AID 1963581); also: nearly all actives have a fitted effect of over 45% in size; also: potency is read from the fitted curve at half-maximal effect
Method in brief: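 In the same plates used for the p53 bla reporter, HCT-116 cells given compounds for 16 h at 37 C received CellTiter-Glo; luminescence was recorded 30 min later at room temperature.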

[19] = molecular target: Beta-2 adrenergic receptor (Homo sapiens) (UniProt P07550); assay: Adrenergic beta2 receptor (ADRB2) small molecule agonists, cell-based qHTS assay (AID 1963593);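 also: CHO cells stably overexpressing human ADRB2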
Method in brief: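 CHO cells stably over-expressing ADRB2 were plated overnight at 37C, then dosed with compounds plus a stimulation mix containing 100uM IBMX and 25uM Ro-20-1724 for 0.5hr at room temperature. cAMP was measured by HTRF competition, 1hr.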

[20] = p53 small molecule agonists, cell-based qHTS assay with rat liver microsomes (AID 1963578)
Method in brief: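 Metabolic activation is supplied by rat liver microsomes with NADPH (each 0.5 mg/mL final). p53RE-bla cells incubate with compound 16 h at 37 C; reporter activity is measured by LiveBLAzer fluorescence.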

Sequence of Muscarinic acetylcholine receptor M1 (Homo sapiens) (P11229 whole entry, looked up): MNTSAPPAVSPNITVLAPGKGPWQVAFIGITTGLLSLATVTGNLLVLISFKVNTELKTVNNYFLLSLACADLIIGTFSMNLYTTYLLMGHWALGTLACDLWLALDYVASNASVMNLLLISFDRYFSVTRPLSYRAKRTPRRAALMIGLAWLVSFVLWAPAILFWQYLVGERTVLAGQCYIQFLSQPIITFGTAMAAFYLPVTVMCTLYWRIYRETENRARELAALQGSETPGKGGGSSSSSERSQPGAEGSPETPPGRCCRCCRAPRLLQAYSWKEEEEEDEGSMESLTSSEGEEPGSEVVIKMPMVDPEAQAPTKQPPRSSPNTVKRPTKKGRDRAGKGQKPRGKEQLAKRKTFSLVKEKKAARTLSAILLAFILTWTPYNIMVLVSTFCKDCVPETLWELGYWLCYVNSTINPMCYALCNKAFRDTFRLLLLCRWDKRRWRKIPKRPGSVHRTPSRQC
Sequence of KiSS-1 receptor (Homo sapiens) (Q969F8 whole entry, looked up): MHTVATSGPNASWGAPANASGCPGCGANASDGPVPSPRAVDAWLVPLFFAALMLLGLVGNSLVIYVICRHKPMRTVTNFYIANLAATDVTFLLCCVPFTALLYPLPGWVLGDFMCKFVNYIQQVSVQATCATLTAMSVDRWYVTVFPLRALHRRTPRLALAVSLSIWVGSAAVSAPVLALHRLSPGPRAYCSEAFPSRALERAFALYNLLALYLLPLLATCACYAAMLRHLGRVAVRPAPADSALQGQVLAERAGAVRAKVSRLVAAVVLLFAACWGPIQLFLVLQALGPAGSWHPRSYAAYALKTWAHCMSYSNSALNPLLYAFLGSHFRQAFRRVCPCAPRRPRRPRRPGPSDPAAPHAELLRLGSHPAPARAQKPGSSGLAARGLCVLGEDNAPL
Sequence of Gonadotropin-releasing hormone receptor (Homo sapiens) (P30968 whole entry, looked up): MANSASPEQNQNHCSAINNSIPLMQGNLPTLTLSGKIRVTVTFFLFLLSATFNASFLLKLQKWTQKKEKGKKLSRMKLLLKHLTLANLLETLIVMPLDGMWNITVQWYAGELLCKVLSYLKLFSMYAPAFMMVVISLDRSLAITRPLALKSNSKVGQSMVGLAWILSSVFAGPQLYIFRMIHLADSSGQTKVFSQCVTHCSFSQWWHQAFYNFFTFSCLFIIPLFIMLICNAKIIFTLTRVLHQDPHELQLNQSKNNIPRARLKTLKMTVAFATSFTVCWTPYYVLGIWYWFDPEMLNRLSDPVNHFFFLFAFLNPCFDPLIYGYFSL
Sequence of Beta-2 adrenergic receptor (Homo sapiens) (P07550 whole entry, looked up): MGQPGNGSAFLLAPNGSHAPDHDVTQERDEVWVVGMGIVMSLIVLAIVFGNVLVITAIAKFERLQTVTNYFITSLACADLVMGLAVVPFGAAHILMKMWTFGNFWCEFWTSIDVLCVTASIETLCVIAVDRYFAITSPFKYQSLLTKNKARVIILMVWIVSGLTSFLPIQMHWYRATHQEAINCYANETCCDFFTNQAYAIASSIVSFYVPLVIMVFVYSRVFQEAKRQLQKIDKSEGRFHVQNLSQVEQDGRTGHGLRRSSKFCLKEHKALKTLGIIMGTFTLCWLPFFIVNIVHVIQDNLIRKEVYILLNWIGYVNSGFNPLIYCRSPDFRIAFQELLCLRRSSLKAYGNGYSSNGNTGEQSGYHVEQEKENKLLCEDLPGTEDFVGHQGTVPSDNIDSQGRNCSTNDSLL
Sequence of D(2) dopamine receptor (Homo sapiens) (P14416 whole entry, looked up): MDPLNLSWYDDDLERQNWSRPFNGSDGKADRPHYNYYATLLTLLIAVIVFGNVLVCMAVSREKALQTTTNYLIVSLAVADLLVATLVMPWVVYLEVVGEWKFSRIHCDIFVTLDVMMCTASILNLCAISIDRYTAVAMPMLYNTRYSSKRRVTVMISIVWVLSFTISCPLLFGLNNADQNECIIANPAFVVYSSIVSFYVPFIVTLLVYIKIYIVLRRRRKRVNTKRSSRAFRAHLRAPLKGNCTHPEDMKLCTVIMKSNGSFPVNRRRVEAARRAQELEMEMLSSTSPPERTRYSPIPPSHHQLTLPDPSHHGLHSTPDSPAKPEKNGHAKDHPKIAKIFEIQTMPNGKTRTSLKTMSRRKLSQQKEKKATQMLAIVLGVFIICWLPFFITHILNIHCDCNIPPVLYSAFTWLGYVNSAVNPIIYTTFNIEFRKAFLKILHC
Sequence of 5-hydroxytryptamine receptor 2A (Homo sapiens) (P28223 whole entry, looked up): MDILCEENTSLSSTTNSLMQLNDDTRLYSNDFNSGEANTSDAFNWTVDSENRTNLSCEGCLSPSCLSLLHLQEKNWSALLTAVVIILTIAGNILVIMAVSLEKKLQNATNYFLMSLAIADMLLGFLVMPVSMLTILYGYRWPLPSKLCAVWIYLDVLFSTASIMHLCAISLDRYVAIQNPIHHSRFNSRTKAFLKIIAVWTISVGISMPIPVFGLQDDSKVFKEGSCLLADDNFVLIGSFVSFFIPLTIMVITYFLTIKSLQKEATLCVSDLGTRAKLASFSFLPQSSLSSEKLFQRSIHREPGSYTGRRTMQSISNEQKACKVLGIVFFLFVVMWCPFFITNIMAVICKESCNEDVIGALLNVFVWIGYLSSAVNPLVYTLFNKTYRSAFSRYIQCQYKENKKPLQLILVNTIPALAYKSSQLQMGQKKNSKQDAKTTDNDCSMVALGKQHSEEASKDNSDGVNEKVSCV

SMILES | Potency [1] | Potency [2] | outcome [3] | outcome [4] | Potency [5] | Potency [6] | Potency [7] | Potency [8] | Potency [9] | Potency [10] | Potency [11] | Potency [12] | Potency [13] | Potency [14] | Potency [15] | Potency [16] | Potency [17] | Potency [18] | Potency [19] | Potency [20]
COc1ccc2nc(NC(=O)Nc3ccccc3)sc2c1 | 0.596 µM (active) | inactive | inactive | inactive | inactive | inactive | inactive | inactive | inactive | inactive | inactive | inactive | inactive | inactive | 11.9 µM (active) | inactive | inactive | – | – | –
CCCCCc1ccco1 | 44.7 µM (active) | inactive | inactive | inactive | inactive | inactive | – | inactive | inactive | inactive | – | inactive | inactive | inactive | inactive | inactive | inactive | inactive | inactive | –
Cc1oc(-c2ccccc2)nc1CCOc1ccc(C[C@H](Nc2ccccc2C(=O)c2ccccc2)C(=O)O)cc1 | – | inactive | inactive | inactive | inactive | 28.9 µM (active) | 45.8 µM (active) | – | inactive | inactive | inactive | – | – | – | inactive | inactive | inactive | 20.4 µM (active) | inactive | inactive
Cc1nc2n(c(=O)c1CCN1CCC(C(=O)c3ccc(F)cc3)CC1)CCS2 | – | inactive | inactive | inactive | inactive | inactive | inactive | – | 0.0041 µM (active) | inactive | – | inactive | inactive | inactive | inactive | inactive | 0.0668 µM (active) | inactive | inactive | inactive
CC(=O)OC1CCCCC1 | inactive | inactive | inactive | inactive | inactive | inactive | inactive | inactive | – | inactive | inactive | inactive | inactive | inactive | inactive | inactive | inactive | inactive | – | –
CC(C)(C)CC(=O)OCC(=O)[C@@]1(O)CC[C@H]2[C@@H]3CCC4=CC(=O)C=C[C@]4(C)[C@H]3[C@@H](O)C[C@@]21C | inactive | inactive | inactive | inactive | inactive | inactive | inactive | inactive | – | inactive | inactive | inactive | inactive | inactive | – | – | inactive | inactive | – | –
CC(C)OCC1CO1 (configuration not stated) | 30.5 µM (active) | inactive | inactive | inactive | – | – | inactive | inactive | inactive | inactive | inactive | inactive | inactive | inactive | inactive | inactive | inactive | – | – | inactive
CC(=O)Nc1ccc(S(=O)(=O)Nc2cc(C)on2)cc1 | inactive | inactive | – | inactive | inactive | inactive | inactive | inactive | inactive | inactive | inactive | inactive | inactive | inactive | – | inactive | inactive | inactive | – | inactive
COc1c(C)c2c(c(O)c1C/C=C(\C)CCC(=O)O)C(=O)OC2 | inactive | – | inactive | inactive | inactive | inactive | inactive | – | – | – | – | – | – | – | inactive | – | inactive | – | inactive | inactive
NCCS | – | inactive | inactive | inactive | – | inactive | inactive | inactive | inactive | inactive | – | inactive | inactive | – | inactive | inactive | inactive | inactive | – | inactive
CC(C)C[C@@H]1[C@H](c2ccccc2)OC(=O)N1CCCN1CCCCCC1 | inactive | inactive | inactive | inactive | – | – | inactive | inactive | 2.59 µM (active) | – | inactive | inactive | – | inactive | inactive | inactive | inactive | inactive | – | inactive
CN(C)CCCSc1ccccc1NC(=O)/C=C/c1ccccc1 | inactive | inactive | – | inactive | inactive | inactive | – | inactive | – | – | inactive | inactive | inactive | inactive | – | inactive | – | inactive | inactive | inactive
C1=CCC(c2ccccc2)CC1 (configuration not stated) | inactive | inactive | – | inactive | inactive | inactive | inactive | inactive | inactive | inactive | inactive | inactive | inactive | inactive | inactive | inactive | – | inactive | – | inactive
NC(=O)NS(=O)(=O)c1ccc(N)cc1 | inactive | inactive | inactive | inactive | – | inactive | inactive | inactive | – | inactive | inactive | – | – | inactive | – | inactive | inactive | inactive | inactive | inactive
